Rows were chosen to be rich in hits. Some 9.6% of all compounds tested hit in one or more screens of this group.
Autophagy HCS: autophagy modulators in MEF cells, primary screen, imaging, high-content, MEF GFP-LC3 | MEF GFP-LC3 puncta imaging; test concentration mostly 10 µM | 190,000 compounds, 0.98% hits | calls only at 10 µM (by protocol);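 active = percentage of spot-positive cells more than 3 SD above its plate mean, without a fluorescence outlier flag or 80% toxicity; inconclusive = no clear call, values can overlap the other calls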;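 note: spot-positive cell cutoff set from DMSO-treated cells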
HCT116 bCat-KO: primary screen for growth suppressors in beta-catenin knockout HCT116 cells (colon tumor, human); HCT116 beta-catenin knockout viability, CellTiter-Glo, 60 h; hits give low values; viability, % at 10 µM; 140,000 compounds, 1.5% hits; AID 818, 2007;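 active = viability at or under a set limit, the compound median less 4 SD, cut at about 6% in these data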;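 note: 0% = Hyamine 1622 control at 20 µM and 100% = untreated cell control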
PTEN del growth: growth suppression of PTEN-null HCT116, primary screen, cell-based, CellTiter-Glo; HCT116 PTEN-null viability, 60 h; hits give low values; viability, % at 10 µM; 140,000 compounds, 1.2% hits;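 active = viability at or below a set limit, 4 SD under the median of all tested compounds, cut at about 3.7% in these data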;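 note: PTEN knockout HCT116 line with beta catenin targeted HCT116 as companion control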
Insulin prom up: insulin promoter activators in MIN6 cells, imaging, high-content screening, mouse beta cells | 190,000 compounds, 0.3% hits | z-score at 5 µM | MIN6 insulin promoter-GFP reporter; hits give high values | AID 1625, 2009;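 active = z-score above 3 at 5 µM with at least 500 cells counted in the well; inconclusive = wells under 500 cells, flagged as cytotoxic or low count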
Lmaj promast: Leishmania major promastigote growth inhibition, primary screen; Leishmania major promastigotes, resazurin fluorescence viability; inhibition, % at 10 µM; 200,000 compounds, 9% hits; AID 1063, 2008; in the data active = inhibition above about 50%;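 note: promastigotes grown with compound for 44 hours at 28 °C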
Insulin prom inh: inhibitors of insulin promoter-driven GFP, primary screen, imaging, TRM-6 cells (human fetal islet line), eGFP reporter, cell count | inhibition, % at 2 µM | 130,000 compounds, 0.9% hits | reporter expression induced with tamoxifen;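 active = inhibition above the mean plus 3 SD, with well images judged a real hit on visual review, cut at about 60% in these data, passing the limit was not always enough; inconclusive = inhibition over the cutoff but images rejected on review; inactive = inhibition not above the cutoff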
Starred values were filed as active, the others as inactive; i = inactive; ? = inconclusive; · = no result shown; + = active, no number.

SMILES	Autophagy HCS	HCT116 bCat-KO	PTEN del growth	Insulin prom up	Lmaj promast	Insulin prom inh
CCOC(=O)C1=C(C)NC(C)=C(C(=O)OCC)C1c1ccc(OC)cc1	i	64	59	0.14	65*	·
COc1ccc(C(=O)Cn2c(NCCO)nc3ccccc32)cc1OC	i	100	101	·	-4	87*
CC(OC(=O)c1nn(C)c(=O)c2ccccc12)C(=O)NCc1ccc2c(c1)OCO2 (centres undefined)	i	91	106	0.29	2	25
O=C(CCC(=O)N(CC(=O)NC1CCCCC1)c1ccc2c(c1)OCCO2)Nc1ccccn1	i	·	·	-0.08	-1	-37
COc1ccc(NS(=O)(=O)c2cc(N/C(=N\S(=O)(=O)c3ccccc3)c3ccc(F)cc3)ccc2Cl)cc1	i	19	16	-0.13	76*	-76
O=C(Nc1ccc(Cl)cc1)N(Cc1nnc2n1CCCCC2)c1ccccc1	i	105	124	0.9	0	6
CCOC(=O)c1cnc2ccc(C(=O)OC)cc2c1Nc1ccc2c(c1)OCCO2	+	89	82	·	0	-63
CN(c1cccc(Cl)c1)S(=O)(=O)c1cccc(C(=O)Nc2nc3ccccc3[nH]2)c1	i	10	7	-1.6	99*	·
COc1ccc(-c2n[nH]c(=S)n2N)c(OC)c1	i	·	·	-0.64	-5	·
C=CCOc1ccc(C(=O)Nc2ccc(OCC)cc2)cc1	i	·	·	-0.6	-3	·
CN1CC2(C(=O)c3ccccc3)CN(C)CC(C(=O)c3ccccc3)(C1)C2	i	64	78	-1.8	18	-100
CCCOc1ccc(C2c3c(oc4ccccc4c3=O)C(=O)N2CCN(CC)CC)cc1OC (centres undefined)	i	95	88	-0.93	1	36
COc1ccc(NC(=O)c2cc(S(=O)(=O)N(Cc3ccccc3)c3ccccc3)ccc2Cl)cn1	i	67	64	0.21	94*	-12
CC(C)c1ccc(C2CC(c3ccc(Br)cc3)=NN2C(N)=S)cc1 (centres undefined)	i	13	22	0.1	38	·
O=C1/C(=C/c2ccccc2)NC(=S)N1C(c1ccccc1)c1ccccc1	+	15	13	·	2	26
O=C(Cn1cnc2ccccc2c1=O)N1CCN(c2ccccc2)CC1	i	93	91	·	-3	6
CC(NCC(O)COC1CCC(C(C)(C)C)CC1)c1ccccc1 (centres undefined)	+	·	·	-0.94	100*	-24
CC(C)NC(=O)C1CCN(C2CCN(C(=O)C3=CCCC3)CC2)CC1	i	·	·	1.2	-2	·
CCCN(CCC)CC(O)CN(c1cc([N+](=O)[O-])ccc1OC)S(=O)(=O)c1ccccc1 (centres undefined)	i	60	63	-0.99	63*	-75
COc1ccc(/C=N/Nc2cc(C)nc(N)n2)cc1	i	94	89	·	60*	3
COc1ccc(/C=C(\NC(=O)/C=C/c2ccco2)C(=O)NCCc2nc3ccccc3[nH]2)cc1	i	90	91	0.29	-1	-37
Cc1ccc(NC(=S)N(C)Cc2cn(C)c3ccccc23)cc1	i	81	78	-0.44	63*	24
O=C(Nc1cccc(O)c1)c1ccccc1	i	84	86	·	62*	-106
Cc1cccc(NC(=O)C2(C)CC3c4ccccc4C2c2ccccc23)c1C (centres undefined)	i	76	71	-0.35	71*	·
Cn1c(=O)c(C(=O)CN2CCN(Cc3ccc4c(c3)OCO4)CC2)c(N)n(Cc2ccccc2)c1=O	·	·	·	-0.14	·	·
SMILES	Autophagy HCS	HCT116 bCat-KO	PTEN del growth	Insulin prom up	Lmaj promast	Insulin prom inh
COCCn1c(SCC(=O)Nc2ccccc2)nc2c(oc3ccccc32)c1=O	i	·	·	0.47	0	4
Cc1ccc(-n2ncc(C(=O)Nc3cc(Cl)ccc3Cl)c2C2CCNCC2)cc1	+	·	·	0.1	-7	-6
CCOc1c(Cl)cc(CNCC(C)C)cc1OC	i	94	90	·	80*	·
O=C1NCCCC1C(=O)N1CCN(C(c2ccccc2)c2ccccc2)CC1 (centres undefined)	i	101	91	·	-5	30
CCOC(=O)N1CCN(C(=O)CSc2ccc(-c3ccccc3OC)nn2)CC1	i	·	·	-0.06	5	20
Cc1ccc2cc(C(c3nnnn3C3CCCC3)N(Cc3ccccc3)Cc3ccco3)c(=O)[nH]c2c1 (centres undefined)	i	67	62	1.3	80*	-21
COc1cc(/C=C2/C(=O)NN(c3cccc(C)c3)C2=O)cc([N+](=O)[O-])c1O	i	·	·	0.45	-14	·

Assay outcomes deposited in PubChem BioAssay by several laboratories.
